Measurements taken from PubChem BioAssay AID652257 (The Scripps Research Institute Molecular Screening Center, 2013).
The campaign covered roughly 370,000 compounds. About 4,800 (1.3%) were called active. The sample as a whole holds a higher share of actives than the screen did. Values without a mark were called inactive.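 How the source made its calls: active means inhibition above about 21% made by adding two undisclosed values (limit read from the data); inactive means the rest.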

biological target: Protein arginine N-methyltransferase 1 (Homo sapiens) (UniProt Q99873); assay: PRMT1 methyltransferase inhibitors, primary screen, biochemical, fluorescence polarization (AID 652257); conditions: recombinant PRMT1, activity-based probe fluorescence polarization; at 2.79 µM; stronger effect = higher value
Sequence (Q99873 whole entry, looked up): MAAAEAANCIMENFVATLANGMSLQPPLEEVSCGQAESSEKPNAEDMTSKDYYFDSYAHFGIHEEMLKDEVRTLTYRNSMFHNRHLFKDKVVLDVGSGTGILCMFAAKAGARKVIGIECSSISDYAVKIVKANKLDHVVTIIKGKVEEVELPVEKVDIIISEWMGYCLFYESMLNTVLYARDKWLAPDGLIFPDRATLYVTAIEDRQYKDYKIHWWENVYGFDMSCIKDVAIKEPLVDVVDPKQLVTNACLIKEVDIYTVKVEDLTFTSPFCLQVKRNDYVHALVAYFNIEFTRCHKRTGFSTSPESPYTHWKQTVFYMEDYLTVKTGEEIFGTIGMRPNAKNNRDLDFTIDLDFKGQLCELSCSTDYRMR

Question: With COc1cc2c(=O)n(C)c3ccccc3c2cc1OC as the molecule, how does the inhibition read?
Answer: The inhibition was 0.5%.

Question: How did the inhibition turn out when COc1cc2c(cc1OC)C(Cc1cc(OC)c(OC)cc1[N+](=O)[O-])=NCC2 was run?
Answer: Its inhibition is 8.89%.

Question: How did the inhibition turn out when Cc1cc(=O)[nH]c(SCC(=O)Nc2ccc(F)cc2F)n1 was run?
Answer: Its inhibition is -0.33%.

Question: With CC(NC(=O)c1cc(=O)[nH]c2ccccc12)c1ccc(F)cc1F (stereo not drawn) as the molecule, how does the inhibition read?
Answer: The inhibition was 0.78%.

Question: For O=C(Cn1cnc2ccccc21)N/N=C/c1ccco1, which inhibition is on record?
Answer: The inhibition was -1.39%.

Question: Which inhibition does the source give for N#CC1=C(N)Oc2c(sc3ccccc23)C1c1ccco1 (stereo not drawn) here?
Answer: Its inhibition is 26.8% (active).

Question: Which inhibition does the source give for COc1ccc(/C=C2\CC3(OC(C)=O)CCCN2C3)cc1 (stereo not drawn) here?
Answer: Its inhibition is 1.73%.

Question: How did the inhibition turn out when OCCN1CCN(C(=S)c2ccc(-c3ccccc3)cc2)CC1 was run?
Answer: Its inhibition is 32% (active).

Question: For CC(=NC1CCN(Cc2ccccc2)CC1)c1c(O)[nH]c(=O)[nH]c1=O, which inhibition is on record?
Answer: The inhibition was 1.82%.

Question: O=c1c2ccccc2c(-c2ccc(Br)cc2)nn1Cc1ccccc1 was tested. Which inhibition did it give?
Answer: Its inhibition is 3.02%.

Question: How did the inhibition turn out when CC(=O)Oc1ccc(N(C(C)=O)S(=O)(=O)c2ccc3ccccc3c2)cc1Br was run?
Answer: The inhibition was -3.71%.

Question: Which inhibition does the source give for Cc1ccc(C2=CCN(C)C(=O)N2c2ccc(Cl)cc2)cc1 here?
Answer: Its inhibition is 1.54%.

Question: How did the inhibition turn out when CCOC(=O)N1CCN(C(=O)C[C@H]2C[C@@]3(C(=O)OC)C(=C[C@H](C(C)(C)C)O[C@@H]3C)N(Cc3ccc(Cl)cc3Cl)C2=O)CC1 was run?
Answer: The inhibition was 1.72%.

Question: With CCCC(=O)NC(Nc1ccccc1OC)C(Cl)(Cl)Cl (stereo not drawn) as the molecule, how does the inhibition read?
Answer: The inhibition was 1.36%.

Question: How did the inhibition turn out when CN1C[C@]2(C=C3CCCCC3n3c(=O)n(-c4ccccc4)c(=O)n32)N=C1NC(=O)c1ccccc1 (stereo partly drawn) was run?
Answer: The inhibition was 1.11%.

Question: COc1ccc(CNS(=O)(=O)c2ccc(NC(=O)N3CCCCC3)cc2)cc1 was tested. Which inhibition did it give?
Answer: The inhibition was -0.17%.

Question: For Cc1cc(C)cc(C(=O)N2CCN=C2SCc2ccc([N+](=O)[O-])cc2)c1, which inhibition is on record?
Answer: The inhibition was -6.78%.

Question: How did the inhibition turn out when CC(C)(C)OC(=O)NCc1cc(F)ccc1/C=C/S(=O)(=O)NCCc1ccccc1 was run?
Answer: Its inhibition is -0.49%.

Question: COC(=O)C1=C(C)NC(=S)NC1c1ccc(OC)cc1 (stereo not drawn) was tested. Which inhibition did it give?
Answer: The inhibition was -3.18%.

Question: COc1cccc(N2CCN(CC(=O)N(C)Cc3ccc(F)cc3)CC2)c1 was tested. Which inhibition did it give?
Answer: Its inhibition is 0.17%.

Question: With Cn1ccnc1SCC(=O)Nc1ccc2c(c1)OCCO2 as the molecule, how does the inhibition read?
Answer: The inhibition was 5.34%.

Question: How did the inhibition turn out when CN(C)S(=O)(=O)c1cccc(C(=O)N/N=C\c2ccco2)c1 was run?
Answer: The inhibition was -2.34%.

Question: With C=CCN1C(=O)[C@@H](CC(=O)N2CCN(C(=O)c3ccco3)CC2)[C@]2(C(=O)OC)CCCCC=C12 as the molecule, how does the inhibition read?
Answer: The inhibition was 0.68%.

Question: With CCN(CC)S(=O)(=O)c1cccc(NC(=O)c2ccc(S(=O)(=O)N3CCCC3)cc2)c1 as the molecule, how does the inhibition read?
Answer: Its inhibition is 2.8%.

Question: With COc1ccc(OCC(=O)Nc2nnc(-c3ccco3)s2)cc1 as the molecule, how does the inhibition read?
Answer: Its inhibition is 22.1% (active).

Question: Which inhibition does the source give for C=C(C)C1CC23C(=O)C4(C(=O)c5ccccc5)C[C@@]5(C)CCC(CC2C1(C)C)(C4=O)C35OC (stereo partly drawn) here?
Answer: Its inhibition is 3.86%.

Question: How did the inhibition turn out when COC(=O)C12C=C3CC(c4ccccc4)=C3C(=O)N1Cc1[nH]c3ccccc3c1C2 (stereo not drawn) was run?
Answer: The inhibition was -2.05%.

Question: For Cc1ccc(-c2nc(C3CCCN(S(=O)(=O)c4ccc(Br)s4)C3)no2)cc1 (stereo not drawn), which inhibition is on record?
Answer: The inhibition was 3.15%.

Question: For CCOCCCNC(=S)N1CCC(NC(=O)C2CCCCC2)CC1, which inhibition is on record?
Answer: Its inhibition is 4.18%.

Question: COC(=O)N1Cc2ccnnc2CC1c1ccccc1Br (stereo not drawn) was tested. Which inhibition did it give?
Answer: Its inhibition is -1.59%.

Question: For C#CCNC(=O)C[C@H]1C[C@@]2(C(=O)OC)C(=C[C@H](C(C)C)O[C@@H]2C2CC2)N(Cc2ccco2)C1=O, which inhibition is on record?
Answer: Its inhibition is -1.6%.

Question: With CCc1c(O)nc(SCC(=O)Nc2ccccc2)n(C(C)CC)c1=O (stereo not drawn) as the molecule, how does the inhibition read?
Answer: The inhibition was 17%.

Question: For COc1ccc(Nc2nc(-c3cccnc3)nc3ccccc23)cn1, which inhibition is on record?
Answer: Its inhibition is 25.2% (active).

Question: Which inhibition does the source give for Cc1nnc(SCc2cc(=O)[nH]c(N3CCN(Cc4ccccc4)CC3)n2)s1 here?
Answer: The inhibition was -2.63%.

Question: How did the inhibition turn out when O=C(O)c1ccccc1CSc1nc2ccccc2s1 was run?
Answer: Its inhibition is 40.8% (active).

Question: With FC(F)(F)c1cccc(Cn2ccc3ccc(-c4ccc5ccn(Cc6ccccc6)c5c4)cc32)c1 as the molecule, how does the inhibition read?
Answer: The inhibition was -0.46%.

Question: With c1ccc(CN2CCC(N=C3NN=C(c4ccc5c(c4)OCCO5)CS3)CC2)cc1 as the molecule, how does the inhibition read?
Answer: The inhibition was 27.6% (active).

Question: How did the inhibition turn out when COC(=O)Nc1nc2ccc(C(=O)C3CC3)cc2[nH]1 was run?
Answer: Its inhibition is -5.37%.

Question: For O=C(c1ccc(Cl)s1)N(Cc1nnc(-c2ccccc2Cl)o1)C1CC1, which inhibition is on record?
Answer: The inhibition was 1.28%.

Question: For CCOC(=O)C1CCN(C(=O)C(C)(C)NC(=O)Nc2ccc(F)c(F)c2)CC1, which inhibition is on record?
Answer: The inhibition was -1.45%.

Question: COc1cc(/C=C/C(=O)n2cnc3ccccc32)cc(OC)c1OC was tested. Which inhibition did it give?
Answer: Its inhibition is 5.15%.

Question: How did the inhibition turn out when CCOC(=O)c1ccc(N2C(=O)CC(Sc3nc(O)c(CC)c(=O)[nH]3)C2=O)cc1 (stereo not drawn) was run?
Answer: Its inhibition is -0.27%.

Question: For CCCCCCCCNS(=O)(=O)/C=C/c1cc(C)ccc1CNC(=O)OC(C)(C)C, which inhibition is on record?
Answer: The inhibition was -0.82%.

Question: For Cc1cccc(N2CCN(C(=O)/C=C/c3ccco3)CC2)c1C, which inhibition is on record?
Answer: The inhibition was 29.9% (active).

Question: With CCOC(=O)C1(Cc2ccccc2)CCN(Cc2cn(C(C)=O)c3ccccc23)CC1 as the molecule, how does the inhibition read?
Answer: The inhibition was 2.34%.

Question: Which inhibition does the source give for COc1ccc(C(C)NC(=S)NC2CCCCC2)cc1OC (stereo not drawn) here?
Answer: The inhibition was -2.42%.

Question: For C=C1C(C(C)C)N(C)C2=NC(c3ccccc3)CC(=O)N12 (stereo not drawn), which inhibition is on record?
Answer: The inhibition was -3.21%.

Question: How did the inhibition turn out when O=C(NCc1cccs1)C1CCCN(S(=O)(=O)c2ccc([N+](=O)[O-])cc2)C1 (stereo not drawn) was run?
Answer: Its inhibition is 0.46%.

Question: For CC12CCC(C(=O)N(CCC#N)CCC#N)(CC1=O)C2(C)C (stereo not drawn), which inhibition is on record?
Answer: Its inhibition is -1.4%.

Question: COC(=O)[C@]12C[C@H](CC(=O)NCC34CC5CC(CC(C5)C3)C4)C(=O)N(Cc3ccc(Cl)cc3Cl)C1=C[C@H](COCc1ccccc1)O[C@@H]2C was tested. Which inhibition did it give?
Answer: The inhibition was 2.58%.

Question: With O=C(CSc1cccc[n+]1[O-])c1ccc(-c2ccccc2)cc1 as the molecule, how does the inhibition read?
Answer: Its inhibition is 39.5% (active).

Question: With N#CCC(=O)NC(=O)NCC1CC1 as the molecule, how does the inhibition read?
Answer: Its inhibition is 1.85%.

Question: O=C(CSc1nnc(-c2ccccn2)n1-c1ccc(Cl)cc1)Nc1ccccc1-c1ccccc1 was tested. Which inhibition did it give?
Answer: Its inhibition is 0.72%.

Question: Which inhibition does the source give for O=C(CSc1nc2ccccc2n1Cc1ccccc1Cl)N/N=C\c1c[nH]c2ccccc12 here?
Answer: Its inhibition is -0.85%.

Question: For CC(=O)N1C(=O)/C(=C2\SC(=S)N(NC(=O)c3ccc(O)cc3)C2=O)c2ccccc21, which inhibition is on record?
Answer: The inhibition was 37.7% (active).

Question: How did the inhibition turn out when O=C(c1ccncc1)N1CC[C@H]2[C@H](CCCN2Cc2ccc(F)cc2)C1 was run?
Answer: Its inhibition is 0.01%.

Question: Which inhibition does the source give for Nc1ccc2[nH]c(=S)sc2c1 here?
Answer: The inhibition was 28.3% (active).

Question: Which inhibition does the source give for COc1ccc(Cl)cc1C=CC=NNC(=O)c1ccncc1 here?
Answer: The inhibition was -0.1%.
